Experimental data as given in ChEMBL document CHEMBL1157539, “Thousands of chemical starting points for antimalarial lead identification” (Nature, 2010).

Tests used:
Type in all cases: functional
Plasmodium falciparum [1] = assay: GSK_TCMDC: Inhibition of Plasmodium falciparum 3D7 in whole red blood cells, using parasite LDH activity as an index of growth. Test compounds present at 2uM
Plasmodium falciparum [2] = assay: GSK_TCMDC: Inhibition of Plasmodium falciparum Dd2 in whole red blood cells, using parasite LDH activity as an index of growth. Test compounds present at 2uM
HepG2 = assay: GSK_TCMDC: Percent inhibition of human HepG2 cell line. Test compounds present at 10uM.

Row | SMILES | Inhibition (Plasmodium falciparum [1]) [%] | Inhibition (Plasmodium falciparum [2]) [%] | Inhibition (HepG2) [%]
1 | CN1CCCc2ccc(NC(=O)c3cnc(-c4ccccc4)cn3)cc21 | 87 | 82 | 24
2 | CC[C@H](NC(=O)c1c(CC2CCN(CC(C)=O)CC2)c(-c2ccccc2)nc2ccccc12)c1ccccc1 | 97 | 96 | 7
3 | Cc1cc(F)ccc1-c1nc(NCCCNCCc2ccccc2)nc2c1ccc(=O)n2-c1c(F)cccc1F.O=C(O)C(F)(F)F | 100 | 100 | 36
4 | COc1cc(C(=O)Nc2ccc3nc(N4CCN(C)CC4)cc(C)c3c2)cc(OC)c1OC | 100 | 79 | 18
5 | CC1Cc2ccccc2N1S(=O)(=O)c1cccc(C(=O)Nc2nc(-c3ccccn3)cs2)c1 (stereo not drawn) | 84 | 77 | 32
6 | CC(C)(C)OC(=O)N1CCC(C2CCN(C(=O)OC(C)(C)C)CC2)CC1 | 86 | 28 | 0
7 | CCc1ccc(NC(=O)N(CCCn2ccnc2)Cc2csc(-c3ccc(CNCc4ccccc4)cc3)n2)cc1.O=C(O)C(F)(F)F | 100 | 39 | 9
8 | Cc1cnccc1/C=C/c1cccc(OCCCN2CCc3ccc(S(C)(=O)=O)cc3CC2)c1 | 92 | 72 | 1
9 | CCOCn1c(-c2ccccc2)cc2c3c(N)nc(N)nc3ccc21 | 91 | 66 | 62
10 | CCOC(=O)C1=C(C)NC(C)=C(C(=O)OCC)C1(C(=O)OCc1ccccc1)c1cccc(C(F)(F)F)c1 | 88 | 60 | 0
11 | Cc1cc(N)c2cc(NC(=O)c3cc(C(F)(F)F)cc(C(F)(F)F)c3)ccc2n1.Cl | 100 | 99 | 100
12 | O=C(C=Cc1ccc(Cl)c(Cl)c1)NCCCCCN1CCC(CCCNS(=O)(=O)c2ccc(F)cc2)CC1 | 93 | 20 | 52
13 | COCCCNC(=O)c1ccc(O)c(-c2cc(Cl)cc(Cl)c2)c1 | 94 | 34 | 22
14 | CO/C(=C\C=C\c1cc2cc(Cl)c(Cl)cc2[nH]1)C(=O)NCCN1CCCCC1 | 81 | 86 | 16
15 | Cc1cc(Nc2nc(Nc3cccc(Cl)c3)nc3ccccc23)n[nH]1 | 100 | 95 | 9
16 | COc1ccc2ncc(Cl)c(CCN3C[C@H](CNCc4ccc5c(n4)NC(=O)CS5)[C@H](O)C3)c2n1.Cl | 94 | 16 | 2
17 | CN1CCC(NCc2ccc(-c3cccc(S(=O)(=O)NCCc4ccccn4)c3)cc2)CC1.O=C(O)C(F)(F)F | 84 | 0 | 42
18 | CN(C)c1nc(NN=Cc2cc(Cl)ccc2O)nc(Nc2ccc(F)cc2)n1 | 94 | 46 | 32
19 | Cl.N[C@@H](CCNCc1ccc(-c2cccnc2)cc1)Cc1ccc(F)c(F)c1 | 98 | 57 | 45
20 | Cl.O=S(=O)(Nc1cc2c(cc1OCc1ccccc1)CCN(C1CCC1)CC2)c1ccc(-c2ccc(Cl)cc2)cc1 | 92 | 12 | 18
21 | CC(=O)c1ccc(O)c(CC(O)CO)c1 (stereo not drawn) | 100 | 0 | 3

Row | SMILES | Inhibition (Plasmodium falciparum [1]) [%] | Inhibition (Plasmodium falciparum [2]) [%] | Inhibition (HepG2) [%]
22 | Nc1nccc2ccc(-c3ccc4nccn4c3)cc12.O=C(O)C(F)(F)F | 100 | 100 | 15
23 | Cc1cccc2nc(-c3ccc(-c4ccc(NC(=O)NCc5ccccc5)cc4)s3)[nH]c12 | 93 | 8 | 79
24 | COc1cccc(CNc2noc(-c3c(-c4ccccc4)noc3C)n2)c1OC | 97 | 86 | 0
25 | CC(C)(C)OC(=O)NCc1ccc(Nc2nnc(-c3cccc(C(=O)NCc4cc(C(F)(F)F)cc(C(F)(F)F)c4)c3)o2)cc1 | 90 | 13 | 4
26 | COc1ccc(Cl)cc1N1CCN(CCCNC(=O)c2ccc(-c3nc4cc(Cl)c(C)cc4[nH]3)c(F)c2)CC1 | 99 | 91 | 0
27 | Fc1ccc2[nH]c(-c3ccc(-c4ccc(CNCCc5ccncc5)cc4)s3)nc2c1.O=C(O)C(F)(F)F | 99 | 100 | 34
28 | Nc1nccc(-c2ccc3c(/C=C/c4ccccc4)cnc(N)c3c2)n1 | 100 | 100 | 32
29 | CN1CCN(CC(=O)Nc2cccc(-c3ccc(-c4nc5cc(C(F)(F)F)ccc5[nH]4)cc3)c2)CC1 | 100 | 94 | 37
30 | CN(C)CCOc1ccc(NC(=O)Nc2ccnc3c(Br)cccc23)cc1Cl | 97 | 25 | 10
31 | COc1ccc(CCNC(=O)c2cc3c(=O)n4cccc(C)c4nc3n(C)c2=N)cc1 | 99 | 99 | 22
32 | C[C@H](NC(=O)c1c(CN2CCN(C(=O)C(C)(C)C)CC2)c(-c2cccs2)nc2ccccc12)C1CCCCC1 | 89 | 62 | 2
33 | Br.CCCc1cc(OCCCOc2ccccc2)ccc1OCCCON1C(=N)N=C(N)NC1(C)C | 94 | 96 | 68
34 | O=C(Nc1ccccc1)Nc1cccc(-c2cc(CNCCc3ccccc3)sc2-c2ccncc2)c1 | 100 | 84 | 14
35 | CC(=O)c1ccc(-c2ccc(C(=O)NCCCCN3CCC(c4ccc5c(c4O)CCCC5)CC3)cc2)cc1 | 100 | 83 | 87
36 | Cc1ccc(Nc2nnc(SCC(=O)Nc3ccc(CN4CCCC4)cc3)s2)cc1 | 91 | 0 | 4
37 | CS(=O)(=O)c1ccc(-c2cnc(N)c(-c3cccc(O)c3)c2)cc1 | 98 | 97 | 48
38 | FC(F)(F)Oc1cccc(CNc2noc(-c3sccc3Br)n2)c1 | 100 | 97 | 0
39 | O=C(/C=C/c1ccc(Cl)c(Cl)c1)NCCCCCN1CCC(NC(=O)Nc2ccc3c(c2)OCO3)CC1 | 100 | 5 | 12
40 | CC(C)CNC(=O)c1cncc(-c2ccc(CNC3Cc4ccccc4C3)cc2)c1.O=C(O)C(F)(F)F | 99 | 37 | 5
41 | CC(C)C[C@H](NC(=O)c1cc2cc(OCCN3CCNCC3)ccc2o1)C(=O)NC1CC[C@@H](C)N(C(=O)Nc2ccc(Cl)cc2)CC1=O.O=C(O)C(F)(F)F (stereo partly drawn) | 90 | 92 | 0
42 | CNC(=O)c1cnc(Nc2ccc(N3CCN(C)CC3)cc2)nc1Nc1ccccc1OC.O=C(O)C(F)(F)F | 100 | 84 | 8

Row | SMILES | Inhibition (Plasmodium falciparum [1]) [%] | Inhibition (Plasmodium falciparum [2]) [%] | Inhibition (HepG2) [%]
43 | Cc1[nH]c(C)c(-c2ccc(-c3cccc(Cl)c3)nc2)c(=O)c1Cl | 97 | 97 | 15
44 | CN1CCC(Oc2ccc(CN3CC[C@H](NC(=O)c4ccc(Cl)c(Cl)c4)C3)cc2Cl)C1.O=C(O)C(F)(F)F (stereo partly drawn) | 100 | 78 | 68
45 | O=C(Nc1ccc(-c2nc3ccccc3[nH]2)cc1)c1ccc(Cl)c([N+](=O)[O-])c1 | 99 | 4 | 6
46 | O=C(Nc1cccc(-c2ccc(-c3nc4cc(C(F)(F)F)ccc4[nH]3)cc2)c1)Nc1ccc(Cl)c(Cl)c1 | 100 | 51 | 93
47 | O=C(c1cccc(Cl)c1)N1CCN(c2ccc([N+](=O)[O-])c(NC3CC3)c2)CC1 | 100 | 79 | 11
48 | Cc1cnc(Nc2cccc(CCN3CCOCC3)c2)nc1NC(C)C.Cl | 97 | 76 | 53
49 | CCOc1cc(Br)c(C(C)NC(=O)c2cccc(OC)c2)cc1OCC (stereo not drawn) | 90 | 37 | 0
50 | CC(C)COc1ccc(Cl)cc1Cc1nc(-c2nc3ccc(CN4CCCCC4)cc3[nH]2)co1.Cl | 100 | 70 | 49
51 | CCCNCc1ccc(-c2ccc(CN(C(=O)c3nn(-c4ccccc4)nc3C)C(C)CN(C)C)cc2)nc1.O=C(O)C(F)(F)F (stereo not drawn) | 95 | 95 | 27
52 | CCCCSc1ccc2nc(-c3c[nH]c4ccc(C#N)cc34)cn2c1 | 94 | 37 | 3
53 | COc1cccc(CN2Cc3ccccc3OC3(CCN(Cc4c[nH]c5cnccc45)CC3)C2)c1.O=C(O)C(F)(F)F | 83 | 83 | 39
54 | CCCc1ccc(N2C(N)=NC(N)=NC2(C)C)cc1.Cl | 94 | 0 | 59
55 | Cc1c(Cl)ccc2sc(N3CCN(C(=O)c4ccc([N+](=O)[O-])o4)CC3)nc12 | 96 | 93 | 0
56 | Cc1sc(C)c(CNCCCNc2cc(=O)c3ccccc3[nH]2)c1Br.Cl | 93 | 15 | 0
57 | CCC(C)(C)c1ccc2nc(N)nc(N)c2c1C | 91 | 82 | 62
58 | CCN(CCS(C)(=O)=O)Cc1ccc(-c2ccc3ncnc(Nc4ccc(OCc5cccc(F)c5)c(Cl)c4)c3c2)o1.Cc1ccc(S(=O)(=O)O)cc1 | 100 | 63 | 5
59 | O=C(CCC1CCCC1)N(Cc1ccc(-c2ccc(CNCCc3ccccn3)cc2)cc1)CC1CCCCN1.O=C(O)C(F)(F)F (stereo not drawn) | 95 | 69 | 32
60 | Clc1cccc(CNc2nc(NCCc3c[nH]cn3)nc(NC3CCCCC3)n2)c1 | 98 | 0 | 17
61 | CC(C)c1ccc(NC(=O)N2CCc3ccc(OCCN(C(C)C)C(C)C)cc32)c(Br)c1.O=C(O)C(F)(F)F | 86 | 5 | 6
